Inconclusive results are not listed. The source made the active and inactive calls. Calls come from the whole dose curve; as a rule, active = well fitted curve in the direction sought with a large enough effect; inconclusive = small, poorly fitted or top-dose-only effect, or another doubt; inactive = no such curve, though single readings can be large or run the other way.
These compounds were tested against Pyruvate kinase PKM (Homo sapiens) (UniProt P14618) (assay: Secondary LDH Assay for Activators of Human Pyruvate Kinase M1 Isoform: for Probe SAR). Details: purified hPK-M1, LDH-coupled NADH fluorescence kinetic; series mostly up to 58.2 µM.
Sequence of Pyruvate kinase PKM (Homo sapiens) (P14618 whole entry, looked up, canonical isoform): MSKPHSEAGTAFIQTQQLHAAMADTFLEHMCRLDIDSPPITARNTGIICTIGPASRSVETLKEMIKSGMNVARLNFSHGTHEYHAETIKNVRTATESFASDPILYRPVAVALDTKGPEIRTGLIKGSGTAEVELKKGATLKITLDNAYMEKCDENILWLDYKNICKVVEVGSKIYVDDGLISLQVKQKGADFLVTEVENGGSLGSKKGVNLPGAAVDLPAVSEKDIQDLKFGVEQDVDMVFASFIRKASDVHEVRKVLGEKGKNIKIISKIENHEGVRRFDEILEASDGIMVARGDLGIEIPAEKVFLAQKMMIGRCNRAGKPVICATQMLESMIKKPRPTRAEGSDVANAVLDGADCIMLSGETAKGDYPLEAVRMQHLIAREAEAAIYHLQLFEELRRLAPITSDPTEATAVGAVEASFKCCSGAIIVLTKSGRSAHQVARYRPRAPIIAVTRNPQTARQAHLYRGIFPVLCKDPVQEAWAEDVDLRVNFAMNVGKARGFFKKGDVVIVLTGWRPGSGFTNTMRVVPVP
In short: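 10 nM hPK-M1 coupled to 1 uM LDH, with 0.1 mM PEP, 4.0 mM ADP, 0.2 mM NADH, 50 mM Tris pH 8.0, 200 mM KCl, 15 mM MgCl2 (final). NADH fluorescence depletion followed kinetically 3-6 min; initial rates normalized to uninhibited controls.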

outcome, inactive:
O=C1CCc2cc(S(=O)(=O)Nc3ccc4ncccc4c3)ccc2N1
O=C1c2ccccc2C(=O)N1C1CCCCC1
Cc1ccc(N[S+](=O)([O-])c2cc3c(cc2CCc2ccccc2)NC(=O)CO3)cc1C
Cc1ccc(NS(=O)(=O)c2ccc3c(c2)CCN(C(=O)C(F)(F)F)C3)cc1C
O=C1CCc2cc(S(=O)(=O)Nc3cccnc3)ccc2N1
Cc1ccc(NS(=O)(=O)c2cc3c(cc2N(C)C)CCC(=O)N3)cc1C
O=C1CCc2cc(S(=O)(=O)Nc3cccc(Br)c3)ccc2N1
CC(=O)N1CCc2cc(S(=O)(=O)Nc3ccc(C)c(C)c3)ccc21
COc1ccc(S(=O)(=O)Nc2ccc(C)c(C)c2)cc1
O=C1CCc2cc(S(=O)(=O)Nc3cccc(F)c3)ccc2N1
Cc1ccc(-c2nc3cnccn3c2Nc2ccc(C(C)C)cc2)o1
COc1cccc(N2C(=O)c3ccccc3C2=O)c1
O=C1c2ccccc2C(=O)N1c1ccccc1O
Cc1ccc(NS(=O)(=O)c2ccc3c(c2)CCC(=O)N3)cc1Cl
COc1cccc(Cn2ncc3c4sc(S(C)=O)cc4n(C)c3c2=O)c1 (stereo not given)
O=S(=O)(c1ccc2c(c1)OCCO2)N1CCN(S(=O)(=O)c2c(F)cccc2F)CC1
O=C1CCc2cc(S(=O)(=O)Nc3cccc(B(O)O)c3)ccc2N1
O=C1c2ccccc2C(=O)N1c1cccc(Cl)c1
Cc1ccc(NS(=O)(=O)c2ccc3c(c2)CC(=O)N3)cc1C
O=S1(=O)N=C(Oc2ccccc2Cl)c2ccccc21
Cc1cc2c(s1)c1cnn(Cc3ccccc3F)c(=O)c1n2C
O=C1CCc2cc(S(=O)(=O)Nc3cccc(Oc4ccccc4)c3)ccc2N1
CNc1cccc(S(=O)(=O)N2CCN(S(=O)(=O)c3ccc4c(c3)OCCO4)CC2)c1
O=C1c2ccccc2C(=O)N1c1cc(=O)c2ccccc2[nH]1
COc1cccc(OC2=NS(=O)(=O)c3ccccc32)c1
COc1ccc(-c2nc3cccc(C)n3c2Nc2ccc(C)cc2)cc1
CC(=O)Nc1ccc(S(=O)(=O)Nc2ccc(C)c(C)c2)cc1
Cc1ccc(NS(=O)(=O)c2cccc(F)c2)cc1C
CNc1cc2c(cc1S(=O)(=O)Nc1ccc(C)c(C)c1)CCC(=O)N2
O=C1CCc2cc(S(=O)(=O)Nc3ccncc3)ccc2N1

Reference: PubChem BioAssay AID2620 (National Center for Advancing Translational Sciences (NCATS), 2010)
